This is one part of a sample in which hits are shown more often than they occur.
Giardia FBPA inh: inhibitors of Giardia lamblia fructose-1,6-bisphosphate aldolase; A8B2U2; purified Giardia FBPA; Potency, µM (highest dose often 59.6 µM), for the others: top-dose activity, negative = inhibition, most hits filed as inhibitors; hit rate 0.71% among 290,000; also: potency is read from the fitted curve at half-maximal effect; % is scaled to controls: 0 for no effect and ±100 for the full control effect; nearly all actives have a fitted effect of over 55% in size
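40 nM FBPA preincubated 10 min at RT with compound (up to 57.5 uM final), then substrate plus GAPDH/TPI/NAD/arsenate coupling and diaphorase/resazurin added. Fluorescence read after 20 min at RT, 525/598 nm.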
LmPK inh: inhibitors of Leishmania mexicana pyruvate kinase; Q27686; purified LmPK, Kinase-Glo ATP luminescence, 1 h; Potency, µM (titrated, usually from 57.5 µM), without a hit: top-dose activity change, negative = inhibition, most hits filed as inhibitors; hit rate 0.37% among 290,000; AID 1721; also: potency is read from the fitted curve at half-maximal effect; % is scaled to controls: 0 for no effect and ±100 for the full control effect
Target sequence (Q27686 whole entry, looked up): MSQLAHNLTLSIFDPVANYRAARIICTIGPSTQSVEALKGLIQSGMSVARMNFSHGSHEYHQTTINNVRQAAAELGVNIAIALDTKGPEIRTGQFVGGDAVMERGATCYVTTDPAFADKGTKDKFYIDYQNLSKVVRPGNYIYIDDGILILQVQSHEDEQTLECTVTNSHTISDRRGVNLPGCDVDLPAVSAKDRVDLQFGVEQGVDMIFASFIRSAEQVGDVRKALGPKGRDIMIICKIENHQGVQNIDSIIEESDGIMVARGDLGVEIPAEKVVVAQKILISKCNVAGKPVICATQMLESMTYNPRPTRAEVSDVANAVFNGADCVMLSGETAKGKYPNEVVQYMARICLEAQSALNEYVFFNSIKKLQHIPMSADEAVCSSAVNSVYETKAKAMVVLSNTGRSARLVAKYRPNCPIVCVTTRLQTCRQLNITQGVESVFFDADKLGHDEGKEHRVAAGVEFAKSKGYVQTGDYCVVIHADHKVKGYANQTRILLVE
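Purified LmPK (0.1 nM) converted ADP (0.1 mM) to ATP with PEP (0.5 mM) in imidazole buffer pH 7.2 with KCl and MgCl2, 1 h at room temperature. ATP was read by Kinase-Glo luminescence; data normalized to uninhibited and no-enzyme controls.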
CHX counter: affects cycloheximide protein synthesis inhibition readout, counter-screen; cell reporter, cycloheximide protein synthesis inhibition counterscreen; max response, %; hit rate 12% among 300,000; AID 2314; in the data active = max response mostly above about 13%, no sharp cut-off; inactive = mostly below about 14%; also: read at 38.3 µM for the half of the compounds with a filed dose; 0% is about no effect
RE007 growth inh: less growth of the S. pombe RE007 Vpr strain. S. pombe RE007 Vpr strain, BacTiter-Glo ATP luminescence, 24 h. Potency, µM (doses to about 92.2 µM), inactives show top-dose activity change, negative = less growth, most hits filed as inhibitors. hit rate 0.21% among 360,000. AID 651644; active = well fitted falling curve with a large enough effect; inconclusive = small, poorly fitted or top-dose-only effect; inactive = no such curve, though single readings can be large or run the other way; also: potency is read from the fitted curve at half-maximal effect; % is scaled to controls: 0 for no effect and ±100 for the full control effect; nearly all actives have a fitted effect of over 50% in size
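Fission yeast RE007 carrying one integrated HIV-1 vpr copy, seeded at OD 0.01 in PMG+AL medium with 23 nL pinned compound. Grown 24 h at 30 degrees; viability read by BacTiter-Glo luminescence after 5 min.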
Tb PYK inh: blocks Trypanosoma brucei pyruvate kinase; TbPYK enzyme, Kinase-Glo Plus ATP luminescence, 45 min; Q57TT1; hit rate 0.12% among 410,000; AID 624173; Potency, µM (titrated, usually from 76.8 µM), for inactives: at the top dose activity, negative = inhibition, hits mostly inhibitors; also: potency is read from the fitted curve at half-maximal effect; % is scaled to controls: 0 for no effect and ±100 for the full control effect; nearly all actives have a fitted effect of over 50% in size
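Quantitative HTS: titrated library compounds versus trypanosomal pyruvate kinase in TEA buffer (pH 7.2) containing KCl, MgCl2, BSA and Tween-20. Reactions were initiated with ADP, 130 uM final. Kinase-Glo Plus luminescence was read after 45 min at RT.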
Shiga toxin inh: inhibitors of Shiga toxin in Vero cells. Vero cells, Shiga toxin protein synthesis inhibition reporter. inhibition, % at 38.7 µM. hit rate 9.2% among 290,000. AID 2315; in the data active = inhibition mostly above about 28%, no sharp cut-off; inactive = mostly below about 43%; also: 0% is about no effect
Starred values were filed as active, the others as inactive; ? = inconclusive; / = not tested or not shown; [ ] = dose if it differs, or a comment. Unless noted, calls follow the shape of the dose curve; as a rule, active = well fitted curve in the direction sought with a large enough effect; inconclusive = small, poorly fitted or top-dose-only effect, or another doubt; inactive = no such curve, though single readings can be large; an effect the other way counts as inactive or inconclusive.

SMILES	Giardia FBPA inh	LmPK inh	CHX counter	RE007 growth inh	Tb PYK inh	Shiga toxin inh
CN(C)CCN(C(=O)c1ccco1)c1nc2cc3c(cc2s1)OCCO3	?	8.5%	38.5*	-8.1%	-5.5%	41.2
Clc1ccc2nc3ccccc3cc2c1	/	/	/	-16.2%	1.0%	/
CCCCc1ccc(NC(=O)CC(C)(C)C)cc1	-8.1%	1.8%	144.0*	7.5%	-8.2%	164.2*
CSCC[C@H](NC(=O)[C@H](CC(C)C)NC(=O)[C@H](Cc1c[nH]c2ccccc12)NC(=O)[C@H](CCC(N)=O)NC(=O)[C@@H](NC(=O)[C@H](Cc1ccccc1)NC(=O)[C@H](CC(=O)O)NC(=O)[C@H](CCC(N)=O)NC(=O)[C@H](C)NC(=O)[C@H](CCCNC(=N)N)NC(=O)[C@H](CCCNC(=N)N)NC(=O)[C@H](CO)NC(=O)[C@H](CC(=O)O)NC(=O)[C@H](CC(C)C)NC(=O)[C@H](Cc1ccc(O)cc1)NC(=O)[C@H](CCCCN)NC(=O)[C@H](CO)NC(=O)[C@H](Cc1ccc(O)cc1)NC(=O)[C@H](CC(=O)O)NC(=O)[C@H](CO)NC(=O)[C@@H](NC(=O)[C@H](Cc1ccccc1)NC(=O)[C@@H](NC(=O)CNC(=O)[C@H](CCC(N)=O)NC(=O)[C@H](CO)NC(=O)[C@@H](N)Cc1cnc[nH]1)[C@@H](C)O)[C@@H](C)O)C(C)C)C(=O)N[C@@H](CC(N)=O)C(=O)N[C@H](C(=O)O)[C@@H](C)O	1.1%	/	18.5	/	/	-7.7
Cc1ccc(NC(=O)c2cc(S(=O)(=O)N3CCc4ccccc43)cn2C)cc1C	5.0%	6.5%	5.2	-0.6%	-3.4%	7.4
Cc1ccc(NC(=O)c2sc3nc4n(c(=O)c3c2C)CCCCC4)c(Br)c1	/	/	/	/	0.4%	/
Cc1ccc2nc3sc(C(=O)Nc4c(C)[nH]c(=O)[nH]c4=O)c(N)c3cc2c1	5.9%	-3.6%	31.0*	26.1%	2.4%	24.2
CCCCN(C)C(=O)CCC(=O)Nc1ccc2nc(N3CCN(C)CC3)cc(C)c2c1	-1.1%	2.4%	0.8	-14.6%	-0.8%	-8.8
COc1ccc2c(c1)NC(c1ccc(Cl)cc1)=NC(c1cccs1)=N2	/	/	/	/	-0.8%	/
CC1CCC/C(=N/Nc2nc3ccccc3s2)C1 (centres undefined)	-7.8%	-9.8%	44.6*	-6.9%	-9.2%	123.3*
Cc1ccc(C)c(Nc2nc3c(S(=O)(=O)c4ccc(Br)cc4)nnn3c3ccsc23)c1	/	/	/	/	5.2%	/
COc1ccc2nc(NC(=O)Nc3ccccc3)sc2c1	-2.9%	4.0%	56.1*	2.9%	-2.9%	92.0*
O=C(NCc1ccccc1Cl)c1ccc(CSc2nc3ccncc3[nH]2)cc1	6.0%	3.7%	-3.6	-9.4%	1.3%	-5.0
Cc1cccc(-c2c3c(=O)n(C)c(=O)n(C)c3cn2-c2cc(N)c(Cl)cc2Cl)c1	/	/	/	/	20.8%	/
Cc1ccccc1-c1nnc(CN2CCN(c3ccccn3)CC2)o1	/	/	/	/	-2.6%	/
Cc1ccc(NC(=O)C2C3/C=C\CCCCC32)cc1C (centres undefined)	/	-0.9%	37.1*	8.6%	1.3%	129.9
O=C(Nc1cccc(Br)c1)c1ccc(CSc2ccccc2)cc1	-0.8%	0.0%	13.3	0.9%	-2.5%	47.1
N#Cc1ccccc1CSc1ccccn1	-0.1%	-0.5%	-4.2	-10.1%	-2.3%	23.4
Nc1ncnc2c(C3OC(CO)C(O)C3O)c[nH]c12 (centres undefined)	/	/	/	?	6.6%	/
Cc1ccc(C)c(C(=O)COC(=O)c2cccc(N3C(=O)c4c(C)nc5ccccc5c4C3=O)c2)c1	2.8%	0.4%	45.6*	-3.9%	5.6%	94.0*
CCc1ccc(NC(=O)c2sc3nc(C)cc(C)c3c2NC(=O)c2ccccc2OC)cc1	/	/	/	/	-2.3%	/
CC(=O)Nc1cccc(C(=O)N/N=C/c2c[nH]c3ccccc23)c1	4.6%	-1.1%	12.6*	11.9%	-1.2%	39.3
Cn1c(=O)c2c(nc3n2CC(COc2ccccc2)O3)n(C)c1=O (centres undefined)	-1.9%	4.9%	-2.3	0.8%	1.0%	23.5
CC(C)c1ccc(/C=N/Nc2ccc(C(=O)O)cc2)cc1	6.4%	-4.7%	2.3	-27.7%	2.9%	9.1
c1ccc2[nH]c(CSc3nc4ccccc4s3)nc2c1	3.5%	-7.6%	43.5*	?	-5.5%	54.8*
SMILES	Giardia FBPA inh	LmPK inh	CHX counter	RE007 growth inh	Tb PYK inh	Shiga toxin inh
CC(=O)c1cccc(NC(=S)NNC(=O)c2ccco2)c1	6.5%	1.5%	20.9*	-12.1%	-4.3%	32.6
CCn1cc(C(=O)Nc2cccc(NC(C)=O)c2)c2cc(OC)c(OC)cc2c1=O	7.5%	-2.0%	4.9	12.1%	-1.1%	-13.7
CCC(C)NC(=O)CSc1nc2n[nH]c(C)c2c(=N)n1-c1cc(Cl)ccc1C (centres undefined)	/	/	/	/	-1.5%	/
Cc1cccc(NC(=O)c2ccc3ccccc3n2)c1C	-2.4%	-14.1%	22.9*	8.0%	-0.6%	185.9*
O=[N+]([O-])c1cnc(Sc2ccncn2)s1	-5.5%	4.0%	1.2	1µM*	-0.6%	17.1
O=C(CSc1ccccc1F)Nc1ccc2c(c1)OCO2	/	/	/	-5.4%	1.1%	/
CCC1CCCCN1C(=O)COC(=O)c1cc2ccccc2cc1O (centres undefined)	-2.9%	11.6%	50.2*	?	6.0%	79.5*
Cc1ccc(-c2nc(-c3ccncc3)no2)c(Cl)c1	13.6%	-4.0%	34.8*	-9.8%	-1.8%	/
COc1ccc(N=Cc2sc3ccccc3c2Cl)cc1	-0.7%	-5.7%	25.0*	-0.2%	0.7%	13.0
NC1(C(=O)O)CCc2cc(C(=O)O)ccc21 (centres undefined)	-5.3%	/	/	/	/	/
Cc1cc(C)n(C(C)CC(=O)Nc2ccc3c(c2)OCO3)n1 (centres undefined)	-2.5%	-0.2%	23.6*	-11.4%	-9.2%	9.7
CCN(CC)c1ccc(/C=C2/C(=O)N(c3ccc([N+](=O)[O-])cc3)N=C2N2CCOCC2)cc1	1.8%	3.6%	1.3	/	/	-3.8
COC(=O)c1ccc2nc(-c3cccc(N)c3)cn2c1	-9.7%	25.1µM*	-2.6	-13.6%	-14.5%	10.1
Cc1ccc(O)c(N/C=C/C(=O)c2ccc(F)cc2)c1	-0.1%	-0.3%	42.9*	-17.7%	-10.3%	129.4*
Cc1cc(N2CCOCC2)nc2ccc(NC(=O)CCC(=O)N3CCN(c4cccc(C(F)(F)F)c4)CC3)cc12	-0.7%	1.2%	27.8*	-9.0%	-9.3%	66.7*
C[C@]1(C(=O)NCCN2CCOCC2)C=C[C@@H](Cc2ccccc2)N1C(=O)c1ccccc1	4.4%	-0.1%	-4.6	-9.1%	-4.1%	-11.8
C/C(=N/NC(=O)c1cnccn1)c1ccncc1	-0.6%	0.2%[11.5 µM]	16.8	-5.7%	3.2%	31.2
COc1ccc(C)cc1NC(=O)c1cc2c(=O)n(Cc3cccnc3)ccc2nc1C	/	/	/	/	-2.8%	/
CCCC(=O)Nc1nnc(SCC(=O)NCc2cccs2)s1	1.0%	-5.1%	-3.4	0.9%	-8.0%	12.7

High-throughput results as filed in PubChem BioAssay.
